In the library only some 2.4% were active in any assay of this set; here they are far more common.
Cruzain inh Det = inhibitors of Trypanosoma cruzi cruzain with detergent; actives 0.43% (n = 200,000); P25779; purified cruzain, Z-FR-AMC fluorescence, 0.01% Triton; Potency, µM, inactives show max response, negative = inhibition, hits mostly inhibitors;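 further: plate controls were neutral wells for no effect and buffer without enzyme for full effect; nearly all actives have a fitted effect of over 40% in size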
Target sequence (P25779 123-467 limits assumed): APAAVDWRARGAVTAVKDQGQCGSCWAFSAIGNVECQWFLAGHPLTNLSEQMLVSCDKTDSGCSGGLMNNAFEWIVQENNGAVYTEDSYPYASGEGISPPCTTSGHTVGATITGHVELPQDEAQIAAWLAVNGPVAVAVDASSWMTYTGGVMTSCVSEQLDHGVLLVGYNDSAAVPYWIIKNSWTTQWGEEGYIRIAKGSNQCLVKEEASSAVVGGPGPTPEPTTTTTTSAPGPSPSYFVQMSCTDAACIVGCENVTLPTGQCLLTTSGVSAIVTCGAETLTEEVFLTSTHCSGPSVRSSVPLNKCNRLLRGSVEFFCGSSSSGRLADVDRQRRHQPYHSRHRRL
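Sodium acetate buffer (100 mM, pH 5.5) containing 5 mM DTT and 0.01% Triton X-100 hosted 1.5 nM cruzain and test compound for 15 min at room temperature. Cleavage of 2 uM Z-FR-AMC was then tracked by fluorescence.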
Cruzain noTriton = blocks cruzain activity in detergent-free assay; Potency, µM, for inactives: max response, negative = inhibition, most hits filed as inhibitors; P25779; actives 2.3% (n = 200,000); purified cruzain, Z-FR-AMC fluorescence, no detergent;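 further: plate controls were enzyme without inhibitor for no effect and buffer without enzyme for full effect; nearly all actives have a fitted effect of over 40% in size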
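Detergent-free condition (0.00005% Triton X-100) in acetate buffer pH 5.5 with DTT. 1.5 nM enzyme and compound were pre-mixed 15 min, then 2 uM Z-FR-AMC substrate added; reaction progress from fluorescence change between first and third reads (60 s).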
The depositor's hits bear a star; ? = inconclusive; ! = not active in a repeat. The call rests on the fitted dose curve; in most records, active means well fitted curve in the direction sought with a large enough effect; inconclusive means small, poorly fitted or top-dose-only effect, or another doubt; inactive means no such curve, though single readings can be large; an effect the other way counts as inactive or inconclusive. Potency means the concentration at half of the fitted maximal effect.

SMILES	Cruzain inh Det	Cruzain noTriton
CCN1CCN(c2oc(/C=C/c3ccc(OC)c(OC)c3)nc2C#N)CC1	-22%	20µM*
COc1ccc(CN[C@H](C)C(=O)O)cc1	4%	-2%
O=C(NC1CCCCC1)c1cc(-c2ccco2)on1	0%	0%
CCOc1ccc(N(CC)C(=O)CSc2n[nH]c(-c3ccccc3)n2)cc1	1%	-7%
O=C(CSc1ccccn1)c1ccc2c(c1)OCO2	-1%	-9%
CC(CNC(=O)c1ccc2nc(Cc3ccccc3)oc2c1)c1ccccc1 (configuration not stated)	-5%	4%
COCCCNC(=O)c1cc2c(=O)n3cccc(C)c3nc2n(C(C)C)c1=N	25µM*	?
O=C(COc1ccccc1F)Nc1ccc(OCc2cc(=O)n3ccccc3n2)cc1	1%	25%
Cc1ccc(NC(=O)Cn2c(=O)n(Cc3nc(-c4ccccc4)no3)c(=O)c3cc4c(cc32)OCO4)c(C)c1	0%	-20%
COc1ccccc1NS(=O)(=O)c1cc(NC(=S)NCCN2CCOCC2)ccc1N1CCOCC1	-5%	?
CCc1ccc(NC(=O)Cn2c(=O)n(Cc3ccco3)c(=O)c3oc4ccccc4c32)cc1	1%	1%
Cc1nc(S/C(=C/c2ccc(-c3ccc(Cl)cc3)o2)C(=O)O)n[nH]1	-2%	13µM*
Cc1ccc(O)c(C2=Nc3ccccc3N=C(c3ccco3)C2)c1	0%	17%
Fc1ccc(NC(=S)N/N=C/c2ccc(F)c(F)c2)c(F)c1	4%	?
Cc1cccc(C(=O)NCCc2nc3ccccc3n2Cc2ccc(Cl)cc2)c1	7.9µM*	?
CCN1CCN(c2ccc(NC(=O)Cc3ccccc3)cc2)CC1	4%	4%
CCn1cc(/C=N/NC(=O)c2cc3c(ccc4ccccc43)o2)c2ccccc21	-2%	7.9µM*
COc1ccccc1NC(=O)Cn1c(SCC(=O)NCc2ccccc2)nc2ccccc21	0%	2%
N=c1c(C(=O)NCC2CCCO2)cc2c(=O)n3ccccc3nc2n1Cc1cccnc1 (configuration not stated)	28µM*	?
COC(=O)c1ccccc1NC(=O)CN1C(=O)C2CCCN2c2ncc(Cl)cc21 (configuration not stated)	-2%	10µM*
Oc1ccc(N=C/C=C/c2ccc(Br)cc2)cc1-c1nc2ccccc2s1	-14%	32µM*
CC(=O)/C=C\C1[C@]2(C)CCCC(C)(C)C2CC[C@@]1(C)O (some centres not stated)	3%	16%
COc1ccc(-c2nc(SCCOc3cc(C)ccc3C(C)C)n3[nH]c(=O)cc3n2)cc1	0%	5%
COc1ccc(-c2cc(=O)n(-c3ccc([N+](=O)[O-])cc3)[nH]2)cc1	-5%	?
CC(C)c1nnc(N2C(=O)c3oc4ccccc4c(=O)c3C2c2cccc(O)c2)s1 (configuration not stated)	-3%	5%
SMILES	Cruzain inh Det	Cruzain noTriton
CCOC(=O)c1sc(N(Cc2ccccc2)C(=O)COC(=O)c2ccccc2O)nc1C	-7%	-16%
Cc1ccc(NC(=O)c2ccc3c(=O)n4nc(Nc5ccccc5C)sc4nc3c2)cc1C	-1%	2%
CC(=O)c1cccc(NC(=O)c2ccc3c(c2)c(C)c(C)n3Cc2ccc(Cl)cc2)c1	3%	6.3µM*
O=C(N/N=C/c1cc(Br)ccc1O)c1ccccc1Cl	-9%	-1%
CCOC(=O)C1=C(N)n2c(s/c(=C/c3ccccc3)c2=O)=C(C(=O)OCC)C1c1ccccc1 (configuration not stated)	-2%	-9%
Cc1nc(NC2=NCN(CCCN3CCOCC3)CN2)nc2c(C)cccc12	?	25µM*
CC(=O)N1CCN(c2ccc(NC(=O)c3ccc(N4CCCC4)c([N+](=O)[O-])c3)cc2Cl)CC1	1%	13%
O=C(NC1c2ccccc2-c2ccccc21)c1ccco1	-1%	0%
CCOc1ccc2[nH]c(=O)c(CN(CCO)Cc3nnnn3CCc3ccccc3)cc2c1	-2%	6%
CCOC(=O)c1c(NC(=O)C2C3C=CC(CC3)C2C(=O)O)sc(C)c1C (configuration not stated)	-6%	-5%
Cn1c(O)c(N=NC(=O)c2cc(-c3cccs3)nc3ccccc23)c2ccccc21	-1%	10µM*
COc1ccc(N=Nc2nc(-c3ccccc3)c(-c3ccccc3)[nH]2)cc1	-2%	25µM*
O=c1oc2ccccc2cc1-c1cn2cc(Cc3ccccc3F)sc2n1	0%	6%
COc1ccc(CNC(=O)CC(c2ccc(OC)cc2)N2Cc3ccccc3C2=O)cc1 (configuration not stated)	0%	-4%
Cc1ccc(C(=O)c2sc3c(c2N)c(=O)[nH]c(=O)n3CCc2ccccc2)cc1	-15%	13µM*
O=C(CSc1nnc(SCc2cccc3ccccc23)s1)N/N=C/C=C/c1ccccc1[N+](=O)[O-]	-3%	10µM*
CCN(CC)C(=S)SSC(=S)N(CC)CC	16µM*!	7.9µM*!
COc1ccccc1C(=O)Nc1c(C(=O)N(C)c2ccccc2)sc2nc(C)cc(C)c12	-1%	12%
CC#N	2%	-9%
COc1ccc(N2CCC(CNC(=S)Nc3cccc(C)c3)C2)cc1 (configuration not stated)	-6%	-28%
O=C(/C=C/c1ccc(Cl)c([N+](=O)[O-])c1)Nc1ccc(N2CCCC2)cc1	-27%	16µM*
Cn1c(=O)c2c(-c3ccccc3)n(CCCO)cc2n(C)c1=O	2%	-5%
CCSc1ncc(Cl)c(C(=O)N(Cc2ccccc2)c2ccc(OC)cc2)n1	-7%	-7%
CC1CCN(S(=O)(=O)c2ccc(NC(=O)N3c4ccccc4Sc4ccccc43)cc2)CC1	-1%	13µM*
CCOC(=O)c1cc(-c2ccccc2)sc1N	-12%	25µM*
SMILES	Cruzain inh Det	Cruzain noTriton
Cn1c(=O)n(-c2ccc(Br)cc2F)c(=O)c2sc3ccccc3c21	2%	0%
O=S(=O)(NCC(c1ccco1)S(=O)(=O)c1cccs1)c1ccc(F)c(C(F)(F)F)c1 (configuration not stated)	-9%	13%
O=[N+]([O-])c1ccc(-c2cn(-c3ccc(Cl)cc3)c(=S)[nH]2)cc1	-1%	?
COc1ccc(-c2nnc(SCc3cc(=O)c4cc(C)cc(C)c4[nH]3)n2C)cc1	1%	12%
Cc1ccc(Nc2sc(C(=O)c3ccc(F)cc3)c(N)c2S(=O)(=O)c2ccc(C)cc2)cc1	2%	?
Cn1c(=O)n(C)c2cc(/C=N/NC(=S)NCc3ccccc3)ccc21	11µM*	?
O=C1OCCN1C(=O)[C@H]1[C@H](c2ccc([N+](=O)[O-])cc2)C(c2ccc(F)cc2)=NN1c1ccc(Br)cc1	2%	8.9µM*
COc1ccc(C)cc1NC(=O)CSc1nc(=O)n(Cc2ccncc2)c2c1CCC2	-4%	?
Cc1cc(C)c(NC(=O)Cn2ccn(-c3cccc(Cl)c3)c(=O)c2=O)c(C)c1	-8%	-15%
O=C1C2C=CC=CC2=NC(=S)N1CCN1CCC(=C(c2ccc(F)cc2)c2ccc(F)cc2)CC1 (configuration not stated)	-10%	13µM*
COc1cccc(Cn2c(=O)c(-c3cccs3)nc3cnc(N4CCOCC4)nc32)c1	3%	-7%
O=c1c(O)c(-c2ccc(O)c(O)c2)oc2ccccc12	-9%	-9%
O=C1OCCN1C(=O)[C@H]1[C@H](c2ccc(F)cc2)C(c2ccc(F)cc2)=NN1c1ccc(Br)cc1	-3%	25µM*
CSc1ccc(C(=S)N2CCN(C)CC2)cc1	3%	11%
Cc1nn(-c2ccccc2)c(N2CCCC2)c1/C=C1\N=C(c2ccc(F)cc2)OC1=O	0.4µM*	0.32µM*

Source: PubChem
